Experimental data taken from the supplement of paper PMC10981050.
“And” between values parts separate entries of the source, which are not always exact repeats. Equal entries are not always repeated. Structures can show the parent of a compound that is named as a salt.

Columns and labels:
Experiment in all cases: cell viability relative to vehicle control; higher = less cytotoxic
Conditions in all cases: 10 µM
K562 = tested on: K562
Outline: (§1)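 Each screen used CRISPR-edited mutant and wild-type clones from four leukaemia lines. Compounds were acoustically dispensed at a single 10 µM dose, and CellTiter-Glo luminescence was read after 48 h with the supernatant first removed. Viability was analysed in Genedata Screener and given as percent of the on-plate vehicle control.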

MARIMO = tested on: MARIMO
Outline: as §1

MOLM14 = tested on: MOLM14
Outline: as §1

OCI-AML2 = tested on: OCI-AML2
Outline: as §1

SMILES | cell viability (K562; SRSF2 genotype: SRSF2 P95H/wt) | cell viability (K562; SRSF2 genotype: SRSF2 wt/wt) [%] | cell viability (MARIMO; SRSF2 genotype: SRSF2 P95H/wt) [%] | cell viability (MARIMO; SRSF2 genotype: SRSF2 wt/wt) [%] | cell viability (MOLM14; SRSF2 genotype: SRSF2 P95H/wt) [%] | cell viability (MOLM14; SRSF2 genotype: SRSF2 wt/wt) [%] | cell viability (OCI-AML2; SRSF2 genotype: P95H/wt) [%] | cell viability (OCI-AML2; SRSF2 genotype: wt/wt) [%]
Cc1ccc(Nc2cc(N[C@@H]3CCCC[C@@H]3N)nnc2C(N)=O)nc1C | 80.8% and 84.1% | 80.7 | 76.2 | 79 | 18.6 | 18 | 15.1 | 25.2
O=C(O)C=CCCCCCCCO [Royal jelly acid] | 103% and 104% | 102 | 104 | 105 | 98.5 | 102 | 110 | 112
CN(C)CCOc1ccc(/C(=C(/CCCl)c2ccccc2)c2ccccc2)cc1 [Toremifene Citrate (Fareston, Acapodene)] | 64.7% and 56.1% | 71.9 | 53.7 | 65.5 | 56 | 55.7 | 60 | 51.7
Cc1ccc(Cl)c(Nc2ccccc2C(=O)O)c1Cl [Meclofenamate sodium] | 97.7% and 99.9% | 96.9 | 97.2 | 96.4 | 96.8 | 98.5 | 105 | 99.4
O=C(c1ccc(F)c(F)c1Nc1ccc(I)cc1F)N1CC(O)([C@@H]2CCCCN2)C1 [Cobimetinib (GDC-0973, RG7420)] | 22.4% and 35.4% | 35.5 | 27.5 | 28.6 | 29.6 | 21.1 | 18.2 | 26.1
CC[C@@H](C)Nc1cc(C(=O)N[C@H]2C[C@H]3CC[C@@H](C2)N3c2ccc(C(=O)C3CC3)cn2)c(C)cc1C(N)=O | 19.1% and 26.9% | 23 | 32.8 | 28.5 | 2 | 2.43 | 14.2 | 21
COC(=O)N1CCN(Cc2cccc(NC(=O)Nc3ccc(C)nc3)c2F)CC1 | 89.4% and 89.7% | 96.5 | 91.9 | 94.2 | 100 | 99.9 | 88.4 | 87.2
OCCOCCN1CCN(C(c2ccccc2)c2ccc(Cl)cc2)CC1 (stereo not drawn) [Hydroxyzine 2HCl] | 90.8% and 99.8% | 96.4 | 85.2 | 88.6 | 86.6 | 95 | 95.4 | 86.1
COc1c(C)c(C(=O)c2ccc(N)c(C(=O)O)c2)n2ccccc12 | 106% and 97.6% | 101 | 102 | 110 | 105 | 108 | 97.6 | 106
Cc1noc(C)c1-c1ccc(-c2cc(C(N)=O)c(NC(N)=O)s2)c(O[C@H]2CCNC2)c1 | 101% | 93.8 | 94.9 | 103 | 89.5 | 99.7 | 101 | 105
CCN(CC)CCOC(=O)c1ccc(N)cc1Cl [Chloroprocaine HCl] | 95.2% and 93.5% | 97.1 | 103 | 115 | 98 | 99.3 | 90.7 | 113
Cn1cnc2c(F)c(Nc3ccc(Br)cc3Cl)c(C(=O)NOCCO)cc21 [AZD6244 (Selumetinib)] | 79% and 92.2% | 75.3 | 37.5 | 36.3 | 44.6 | 31.3 | 39.6 | 43.6
O=C(COc1ccc(Cl)cc1)NC1CCC(NC(=O)COc2ccc(Cl)cc2)CC1 (stereo not drawn) [ISRIB (trans-isomer)] | 96.3% and 97.5% | 100 | 103 | 102 | 107 | 98.7 | 99.2 | 95.9
C[C@@H]1CC[C@@]2(NC1)O[C@H]1C[C@H]3[C@@H]4CC=C5C[C@@H](O[C@@H]6O[C@H](CO)[C@@H](O[C@@H]7O[C@@H](C)[C@H](O)[C@@H](O)[C@H]7O)[C@H](O)[C@H]6O[C@@H]6O[C@@H](C)[C@H](O)[C@@H](O)[C@H]6O)CC[C@]5(C)[C@H]4CC[C@]3(C)[C@H]1[C@@H]2C [Solamargine] | 85.3% and 85.5% | 81.8 | 51.5 | 89.6 | 81.6 | 81.6 | 91 | 87.2
O=C(O)CCC(=O)Nc1ccc(Br)cn1 [Bikinin] | 100% and 97.8% | 106 | 104 | 104 | 102 | 106 | 102 | 99.7
C=CCc1ccc(O)c(-c2ccc(O)c(CC=C)c2)c1 [Honokiol] | 84.9% and 87.5% | 83.8 | 84.5 | 92.7 | 85.5 | 98.9 | 66.7 | 72.3
C=CC(=O)N1CC/C(=C\c2ccc(F)c([N+](=O)[O-])c2)C(=O)/C(=C/c2ccc(F)c([N+](=O)[O-])c2)C1 | 2.41% and 0.35% | 0.44 | 0.25 | 0.39 | 0.29 | 0.29 | 0.26 | 0.35
CCCCCC1=C(C)CCC1=O [Dihydrojasmone] | 105% | 108 | 101 | 106 | 107 | 105 | 106 | 115
CN1CCc2nc(C(=O)N[C@@H]3C[C@@H](C(=O)N(C)C)CC[C@@H]3NC(=O)C(=O)Nc3ccc(Cl)cn3)sc2C1 [Edoxaban] | 98.2% and 93.3% | 92.5 | 95.7 | 102 | 99.4 | 95.6 | 92.9 | 100
CN(C)CC(c1ccc(O)cc1)C1(O)CCCCC1 (stereo not drawn) [Desvenlafaxine Succinate] | 96.4% and 90.5% | 101 | 98.4 | 103 | 98.4 | 100 | 100 | 90
CC(C)=CCC[C@](C)(O)[C@H]1CC[C@]2(C)[C@@H]1[C@H](O)C[C@@H]1[C@@]3(C)CC[C@H](O[C@@H]4O[C@H](CO)[C@@H](O)[C@H](O)[C@H]4O[C@@H]4O[C@H](CO)[C@@H](O)[C@H](O)[C@H]4O)C(C)(C)[C@@H]3CC[C@]12C [20S-Ginsenoside Rg3] | 107% and 97.7% | 101 | 108 | 108 | 101 | 102 | 105 | 104

SMILES | cell viability (K562; SRSF2 genotype: SRSF2 P95H/wt) | cell viability (K562; SRSF2 genotype: SRSF2 wt/wt) [%] | cell viability (MARIMO; SRSF2 genotype: SRSF2 P95H/wt) [%] | cell viability (MARIMO; SRSF2 genotype: SRSF2 wt/wt) [%] | cell viability (MOLM14; SRSF2 genotype: SRSF2 P95H/wt) [%] | cell viability (MOLM14; SRSF2 genotype: SRSF2 wt/wt) [%] | cell viability (OCI-AML2; SRSF2 genotype: P95H/wt) [%] | cell viability (OCI-AML2; SRSF2 genotype: wt/wt) [%]
C[C@@H]1[C@H]2c3cc4c(cc3O[C@@]35OCOC3=CC(=O)[C@H](C[C@H]1C)[C@@H]25)OCO4 [Sauchinone] | 92.2% and 99.5% | 100 | 87.5 | 92.9 | 55.1 | 94.9 | 87.6 | 86.8
CCCC(CCC)C(=O)O [Valproic acid sodium salt (Sodium valproate)] | 95% and 89.8% | 102 | 84.2 | 91.5 | 93.2 | 93.7 | 89.8 | 95.9
CCCNC(=O)C1OC1C(=O)NC(C(=O)N1CCCC1C(=O)OC)C(C)CC (stereo not drawn) [CA-074 methyl ester (CA-074 Me)] | 76.9% and 62.3% | 70.2 | 66 | 90.1 | 18.2 | 11.8 | 25.6 | 24.1
CC(C)Oc1ccc(-c2nc(-c3cccc4c3CC[C@@H]4NCCO)no2)cc1C#N [Ozanimod (RPC1063)] | 34% and 30.5% | 30.6 | 27.3 | 32.2 | 38.6 | 40.5 | 29 | 34.4
Cc1ncc(COP(=O)(O)O)c(C=O)c1O [Pyridoxal phosphate] | 103% and 104% | 105 | 100 | 106 | 100 | 106 | 103 | 110
COc1cccc2c1C(=O)c1c(O)c3c(c(O)c1C2=O)C[C@@](O)(C(=O)CO)C[C@@H]3O[C@H]1C[C@H](N)[C@H](O[C@@H]2CCCCO2)[C@H](C)O1 [Pirarubicin] | 9.97% and 17.9% | 15.8 | 5.07 | 2.51 | 0.15 | 0.13 | 0.2 | 0.51
CCOC(=O)C1=C(C)NC(=S)NC1c1cccc(O)c1 (stereo not drawn) [Monastrol] | 106% and 97.8% | 103 | 103 | 99.4 | 105 | 103 | 101 | 102
O=C(NCc1cccc(O)c1)Nc1nc(-c2ccncc2)cs1 | 92% and 95.8% | 106 | 65.6 | 85.8 | 25.3 | 60.8 | 18.8 | 27.6
COc1ccc([C@@H]2OC[C@H]3[C@@H]2CO[C@@H]3c2ccc3c(c2)OCO3)cc1OC [Fargesin] | 87.8% and 91.3% | 92.7 | 84.8 | 86 | 97.2 | 94.5 | 88.6 | 80.4
COc1ccc(C(=O)CC2(O)C(=O)Nc3c(Cl)ccc(Cl)c32)cc1 (stereo not drawn) | 16.2% and 28.8% | 27.4 | 7.08 | 8.57 | 6.9 | 2.04 | 4.82 | 10.3
COC(=O)N[C@H](C(=O)N[C@@H](Cc1ccccc1)[C@@H](O)CN(Cc1ccc(-c2ccccn2)cc1)NC(=O)[C@@H](NC(=O)OC)C(C)(C)C)C(C)(C)C [Atazanavir sulfate] | 97.1% and 109% | 102 | 93.5 | 118 | 103 | 104 | 94.5 | 97.3
CNCCN(C)Cc1c[nH]nc1-c1ccc(O[C@H]2C[C@H](OCCC3CCOCC3)C2)cc1 | 90% and 92.8% | 89.7 | 89 | 92.4 | 79.4 | 96.4 | 67.1 | 75.1
CCOc1cc(CC(=O)N[C@@H](CC(C)C)c2ccccc2N2CCCCC2)ccc1C(=O)O [Repaglinide] | 105% and 100% | 97.6 | 103 | 101 | 102 | 101 | 108 | 116
COc1cc(OC)c(NC(=O)Nc2cc(C)on2)cc1Cl | 91.9% and 83.8% | 85.7 | 86.4 | 86.6 | 61.3 | 74.5 | 73.4 | 74.3
Cn1nnc2c(C(N)=O)ncn2c1=O [Temozolomide] | 99.9% and 108% | 101 | 94.5 | 94.2 | 86 | 99.2 | 94.9 | 96.6
Cc1cc(C2CCCCC2)n(O)c(=O)c1 [Ciclopirox ethanolamine] | 59.6% and 58.8% | 47.2 | 21.4 | 26.4 | 8.86 | 2.23 | 18 | 18
CC(C)(C)c1cc(O)c(C(C)(C)C)cc1O | 97% and 97.5% | 95.7 | 73.4 | 92.5 | 88.8 | 93.5 | 86.2 | 93.3
C[C@H]1[C@@H](O)O[C@@H]2O[C@@]3(C)CC[C@H]4[C@H](C)CC[C@@H]1[C@@]24OO3 [Dihydroartemisinin (DHA)] | 37.7% and 30.4% | 28.8 | 25 | 29.9 | 22.1 | 9.71 | 0.58 | 7.67
CC(=O)Nc1nc(-c2cccc(NS(=O)(=O)c3cccc4c(N(C)C)cccc34)c2)cs1 | 61.8% and 63.7% | 62 | 58.7 | 43.8 | 62.4 | 66.6 | 33.3 | 40.5
CN1CCN(CCCN2c3ccccc3Sc3ccc(C(F)(F)F)cc32)CC1 [Trifluoperazine 2HCl] | 25.7% and 36.9% | 46.2 | 52.5 | 50.8 | 45.9 | 58.7 | 47.6 | 46.7
